# High-throughput results as filed in PubChem BioAssay.
# KB-V1 cytotox: KB-V1 MDR subline cytotoxicity. Potency, µM (series often up to 46.1 µM), most hits filed as cytotoxic. KB-V1 MDR cells viability, CellTiter-Glo, 72 h. 400,000 tested, 3.4% active. AID 1347076; also: % is scaled to controls: 0 for no effect and ±100 for the full control effect; nearly all actives have a fitted effect of over 60% in size
#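 In this primary screen, KB-V1 cells overexpressing P-gp are incubated with library compounds (lowest to highest concentration) for 72 h at 37 degrees C before a luminescent ATP viability read.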
# SW480 rerep: DNA re-replication induction in SW480 cells; SW480 DNA re-replication, Hoechst DNA content imaging, 48 h; 340,000 tested, 1.8% active; Potency, µM (top dose mostly 46.1 µM), for the others: top-dose re-replication activation, actives largely listed as activators; also: % of control where 0% means no effect; nearly all actives have a fitted effect of over 55% in size
#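 Hoechst fluorescence of nuclei (405 nm excitation, 500-530 nm emission) measured by plate-scanning imager after 48 hr compound exposure at 37 C; re-replication scored as increased number of nuclei with elevated intensity.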
# HT1080-NT tox: kills 2HG-producing HT-1080-NT fibrosarcoma cells; HT-1080-NT fibrosarcoma viability, CellTiter-Glo ATP luminescence, 48 h; Potency, µM (series often up to 46.1 µM), for inactives: at the top dose activity, negative = less viability, usual class: cytotoxic; 360,000 tested, 1.6% active; AID 686970;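 also: NT is the 2HG producing partner of a matched IDH1 knockdown line; 0% = DMSO-treated cells and -100% = media-only wells without cells; nearly all actives have a fitted effect of over 55% in size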
#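 A 48-hour cytotoxicity screen used HT-1080-NT cells plated 2 hours before compound delivery. ATP-based CellTiter-Glo luminescence measured viability, normalized to DMSO and no-cell controls.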
# HT1080 IDH1KD tx: kills HT-1080 cells with IDH1 knockdown; HT-1080 IDH1 knockdown viability, ATP luminescence, 48 h; AID 686971; 360,000 tested, 2% active; Potency, µM (doses to about 46.1 µM), for inactives: at the highest dose activity, negative = toxicity, hits mostly cytotoxic;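 also: 0% = DMSO wells and -100% = cell-free medium wells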
#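 Cytotoxicity counter-line: IDH1KD HT-1080, 48 h, CellTiter-Glo. Curves classed by r2, magnitude and activity.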
# MCF10A rerep: inducers of DNA re-replication in MCF 10A breast cells. MCF 10A DNA re-replication, Hoechst nuclear intensity, 48 h. Potency, µM (doses to about 46.1 µM), inactives show top-dose activity, positive = re-replication, hits mostly activators. 350,000 tested, 2.9% active. AID 624296; also: % of control where 0% means no effect; nearly all actives have a fitted effect of over 50% in size
# KB-3-1 tox: kills parental KB-3-1 adenocarcinoma cells; KB-3-1 viability, CellTiter-Glo ATP luminescence, 72 h; Potency, µM (titrated, usually from 46.1 µM), usual class: cytotoxic; 400,000 tested, 1.4% active; also: % is scaled to controls: 0 for no effect and ±100 for the full control effect; nearly all actives have a fitted effect of over 60% in size
#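 Cells are dispensed, compounds pinned in, plates held at 37 °C for 72 h, then CellTiter-Glo is added and luminescence read after 10 minutes. Cell line: parental KB-3-1 in phenol-red-free DMEM, 10% FBS.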
# Starred values were filed as active, the others as inactive; i = inactive; ? = inconclusive; nt = no result shown; [ ] = dose if it differs, or a comment. The list is not random: actives were taken first. Their share in the collection is about 7.9%. Calls follow the shape of the dose curve; as a rule, active = well fitted curve in the direction sought with a large enough effect; inconclusive = small, poorly fitted or top-dose-only effect, or another doubt; inactive = no such curve, though single readings can be large; an effect the other way counts as inactive or inconclusive. Potency is read from the fitted curve at half-maximal effect.
SMILES,KB-V1 cytotox,SW480 rerep,HT1080-NT tox,HT1080 IDH1KD tx,MCF10A rerep,KB-3-1 tox
CC(=O)c1c(C(C)=O)c(C)n(Cc2ccccc2)c1C,21µM*,-7%,4%,-4%,29%,i
CC(=O)c1ccc(N2CCN(C(=S)Nc3cccc(Cl)c3)CC2)cc1,23µM*,-23%,4%,14%,-3%,i
Cc1ccc(NC(=O)C(Cc2ccccc2)NC(=O)OCc2ccccc2)cc1C (configuration not stated),5.8µM*,26%,-12%,-5%,0%,i
CCOc1ccccc1NC(=O)c1ccc2[nH]c(C)c(C)c2c1,i,23µM*,?,?,?,i
CCOc1ccc(C(C(=O)NC2CCCC2)N(CCOC)C(=O)CNC(=O)c2ccco2)cc1 (configuration not stated),i,-6%,12%,5%,-5%,i
CC(=O)Nc1ccc(NC(=O)CSc2nc3ccccc3c(=O)n2CCCN2CCOCC2)cc1,i,7%,-2%,-18%,0%,i
COCCNC(=O)C1CC(c2ccc(F)cc2)=NO1 (configuration not stated),i,1%,5%,0%,11%,i
Cc1cc2n(n1)C(c1ccc(N(C)C)cc1)Nc1ccccc1-2 (configuration not stated),?,21µM*,1%,0%,21µM*,?
Cc1cc(N)n2ncc(-c3ccc(Cl)cc3)c2n1,?,6%,?,?,?,18µM*
Cc1cc(S(=O)(=O)NCc2cccs2)ccc1-n1cnnn1,i,-1%,0%,8%,0%,i
C[C@@H](C(=O)O)c1ccc(-c2ccccc2)c(F)c1,nt,-9%[20.6 µM],nt,nt,2%[20.6 µM],nt
O=C(Nc1ccccn1)Nc1ccccc1[N+](=O)[O-],i,-5%,-19%,-1%,5%,i
Cc1cc(C)nc(Nc2ncc(O)n2-c2ccc(C)c(C)c2)n1,12µM*,-1%,6%,?,15%,i
CC(CCc1ccccc1)NC(=O)CNc1cccc([N+](=O)[O-])c1 (configuration not stated),i,-8%,-8%,-10%,-5%,i
COc1ccc(/C(C)=N/NS(=O)(=O)c2ccccc2)c(OC)c1,i,-2%,7%,9%,-3%,i
C#CCOCCOCCOCCNc1nc(N2CCN(C(=O)CCCCCCCCCCNC(=O)Cn3cc(CCCCCN)nn3)CC2)nc(N2CCN(C(=O)CCCCCCCCCCNC(=O)Cn3cc(C[C@@H](C)O)nn3)CC2)n1,i,1%,?,?,23µM*,i
CN(C)CCCN(C(=O)c1ccc([N+](=O)[O-])s1)c1nc2cc3c(cc2s1)OCCO3,i,?,-2%,-2%,-9%,i
CCc1ccc(CN2C(=O)CCC2(C)C(=O)NC2CCCC2)cc1 (configuration not stated),21µM*,2%,4%,5%,-9%,i
CCOc1cc(/C=C2\CCCC(C(=O)C(F)(F)F)=C2O)ccc1O,i,?,?,?,18µM*,i
Cc1cccc(C)c1OCCCN1CCOCC1,i,0%,13%,14%,-19%,i
O=C1NC(=Nc2ccccc2Cl)S/C1=C\c1cccc([N+](=O)[O-])c1,i,-7%,?,-13%,?,?
COc1cccc(/C=C(/C(=O)OCC(N)=O)c2ccccc2)c1,?,-3%,-9%,-9%,-1%,i
Cc1ccnc(NC(=O)c2ccc(S(=O)(=O)N3CCCCCC3)cc2)c1,?,-7%,-3%,-18%,1%,i
COc1cc(C(=O)NCC(=O)N/N=C/c2ccccn2)cc(OC)c1OC,i,-7%,12%,14%,-2%,i
O=[N+]([O-])c1ccc(/C=N/Nc2nc(N3CCCC3)nc(N3CCCC3)n2)o1,21µM*,-2%,?,?,0%,i
SMILES,KB-V1 cytotox,SW480 rerep,HT1080-NT tox,HT1080 IDH1KD tx,MCF10A rerep,KB-3-1 tox
Cc1cc(C)c(NC(=O)c2c(C)nn(-c3ccc(F)cc3)c2-n2cccc2)c(C)c1,i,nt,nt,nt,nt,?
O=C1CC(O)(C(F)(F)F)Oc2c1ccc1ccccc21 (configuration not stated),i,?,?,-6%,21µM*,i
Cc1ccc(C)c(-n2nnc3ccccc3c2=O)c1,?,nt,3%,3%,nt,i
Cc1ccc(CSCCC(=O)NCCC2=CCCCC2)cc1,i,-3%,5%,10%,?,i
O=C(CCN1C(=O)/C(=C/c2ccccc2Cl)SC1=S)N1CCCC1,?,15µM*,?,?,?,?
COc1cc(C(=O)OCC(=O)Nc2ccc(SC(F)F)cc2)cc(OC)c1OC,15µM*,-19%,-7%,1%,0%,i
O=C(Nc1nnc(C(F)(F)F)s1)c1c(F)cccc1F,i,-1%,-8%,10%,7%,i
Cc1cccc(C)c1NC(=O)CNc1ccccc1,?,-1%,-2%,1%,-3%,i
CCN(CC)CCN1c2ccccc2Sc2ccccc21,i,-3%,-9%,6%,0%,i
Cc1ccc(NC2CC(=O)N(CCc3ccccc3)C2=O)cc1 (configuration not stated),i,-14%,2%,0%,-4%,i
CCOC(=O)c1ccc(NS(=O)(=O)CC)cc1,i,-18%,-6%,-4%,-2%,i
CCOc1ccc(CN2CCc3nc(Nc4ccc(OC)cc4OC)ncc3C2)cc1,i,nt,nt,nt,nt,i
O=C(CN1CCN(C(=O)c2ccc(OCc3cn4ccccc4n3)cc2)CC1)Nc1cccc(F)c1,i,-5%,7.3µM*,-14%,8%,i
C#CCOCCOCCOCCNc1nc(N2CCN(C(=O)[C@H](CCC(=O)O)n3cc(CN)nn3)CC2)nc(N2CCN(C(=O)[C@H](CCC(=O)O)n3cc([C@@H](N)[C@H](C)CC)nn3)CC2)n1,i,?,9%,10%,16%,i
Cc1cccc(-n2c(C)nc3cc(C(=O)NCc4ccc5c(c4)OCO5)ccc32)c1,16µM*,?,7%,10%,-68%,i
CC(=O)Nc1ccc(OCc2ccc(S(=O)(=O)Cc3ccccc3)cc2)cc1,?,1%,7%,1%,-4%,i
COCCNC(=O)/C(C#N)=C/c1ccc(O)cc1,i,-5%,-10%,-13%,-1%,i
O=c1c2sc(-c3ccccc3)cc2nc2n1CCCCC2,12µM*,-1%,0%,-3%,?,i
